Measured values published in ChEMBL document CHEMBL3988442, “University of Dundee, Small-Polar-MMV Screening Library” (2021).
Values joined by “and” are separate entries in the source; they are usually repeats but may differ in a detail not shown here. Equal entries are not always repeated. For some of these results: Potency and affinity values are given separately.

Tests used:
Set-up in all cases: scale not given: direction of the effect not stated beside the values
[1] = biological target: Protein translocase subunit SecA (Escherichia coli (strain K12)) (UniProt P10408); experiment: Assay to Identify E. coli SecA ATPase Inhibitors; assay type: functional; details: 30 µM
[2] = biological target: T1, Ubiquitin-activating enzyme e1, putative (Leishmania donovani (strain BPK282A1)) (UniProt E9BSI1); experiment: Leishmania donovani Ubiquitin Activating Enzyme (LdE1); assay type: functional; details: 30 µM
T1 sequence (whole entry): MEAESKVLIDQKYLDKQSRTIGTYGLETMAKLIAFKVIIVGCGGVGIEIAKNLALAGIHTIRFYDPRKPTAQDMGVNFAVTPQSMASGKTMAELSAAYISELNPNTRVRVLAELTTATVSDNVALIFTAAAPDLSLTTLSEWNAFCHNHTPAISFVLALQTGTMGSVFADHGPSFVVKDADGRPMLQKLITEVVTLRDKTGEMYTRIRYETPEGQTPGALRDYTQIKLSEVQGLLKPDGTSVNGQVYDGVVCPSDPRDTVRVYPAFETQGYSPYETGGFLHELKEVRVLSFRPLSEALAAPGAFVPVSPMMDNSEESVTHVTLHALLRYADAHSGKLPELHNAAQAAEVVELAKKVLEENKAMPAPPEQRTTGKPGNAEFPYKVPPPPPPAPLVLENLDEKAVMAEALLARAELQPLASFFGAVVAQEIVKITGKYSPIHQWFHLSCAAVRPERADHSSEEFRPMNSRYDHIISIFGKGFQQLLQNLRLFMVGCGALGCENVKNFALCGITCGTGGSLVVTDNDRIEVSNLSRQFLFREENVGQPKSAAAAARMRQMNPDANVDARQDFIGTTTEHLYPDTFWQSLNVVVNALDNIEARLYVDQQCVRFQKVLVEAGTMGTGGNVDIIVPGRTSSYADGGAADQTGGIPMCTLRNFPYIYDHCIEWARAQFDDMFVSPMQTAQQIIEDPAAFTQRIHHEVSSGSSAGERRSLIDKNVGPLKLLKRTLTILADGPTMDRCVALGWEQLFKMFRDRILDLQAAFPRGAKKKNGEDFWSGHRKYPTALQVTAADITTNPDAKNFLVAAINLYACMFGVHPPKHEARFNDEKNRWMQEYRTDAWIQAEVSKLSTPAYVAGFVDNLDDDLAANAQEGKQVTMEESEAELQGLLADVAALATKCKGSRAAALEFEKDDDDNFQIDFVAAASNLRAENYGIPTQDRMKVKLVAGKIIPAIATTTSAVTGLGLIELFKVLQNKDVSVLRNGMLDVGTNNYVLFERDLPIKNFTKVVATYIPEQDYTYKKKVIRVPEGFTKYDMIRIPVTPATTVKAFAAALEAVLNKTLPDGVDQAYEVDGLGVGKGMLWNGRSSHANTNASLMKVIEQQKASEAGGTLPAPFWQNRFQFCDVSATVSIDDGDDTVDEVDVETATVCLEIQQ

[3] = biological target: Sialic acid-binding Ig-like lectin 9 (Homo sapiens) (UniProt Q9Y336); experiment: Hs-Siglec9 ALPHAscreen SOP 20170721; details: 10 µM
Trypanosoma cruzi = experiment: Trypanosoma cruzi phosphomannomutase and mannose-1-phosphate guanylyltransferase assay; assay type: functional; details: 10 µM
[4] = biological target: T2, Arginase-2, mitochondrial (Homo sapiens) (UniProt P78540); experiment: in vitro enzyme assay to detect the production of urea directly proportional to the activity of Arginase II; assay type: functional; also: in the data most compounds retested in dose-response had high values
T2 sequence (whole entry): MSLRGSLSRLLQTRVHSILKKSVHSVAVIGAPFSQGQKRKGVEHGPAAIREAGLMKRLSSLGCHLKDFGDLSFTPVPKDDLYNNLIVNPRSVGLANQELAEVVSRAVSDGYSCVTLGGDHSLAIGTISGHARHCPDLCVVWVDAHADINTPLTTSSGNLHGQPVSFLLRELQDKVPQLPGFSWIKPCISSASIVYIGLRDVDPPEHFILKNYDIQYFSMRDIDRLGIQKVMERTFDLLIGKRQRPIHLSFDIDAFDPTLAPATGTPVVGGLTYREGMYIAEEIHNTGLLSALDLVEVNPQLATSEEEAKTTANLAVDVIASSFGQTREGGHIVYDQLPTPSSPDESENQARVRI

[5] = biological target: T3, Proteasome subunit beta (Trypanosoma cruzi) (UniProt O96673); experiment: Trypanosoma cruzi proteasome chymotrypsin-like activity (TcProtChymo) assay.; also: in the data most compounds retested in dose-response had high values; assay type: functional; details: 9.37 µM
T3 sequence (whole entry): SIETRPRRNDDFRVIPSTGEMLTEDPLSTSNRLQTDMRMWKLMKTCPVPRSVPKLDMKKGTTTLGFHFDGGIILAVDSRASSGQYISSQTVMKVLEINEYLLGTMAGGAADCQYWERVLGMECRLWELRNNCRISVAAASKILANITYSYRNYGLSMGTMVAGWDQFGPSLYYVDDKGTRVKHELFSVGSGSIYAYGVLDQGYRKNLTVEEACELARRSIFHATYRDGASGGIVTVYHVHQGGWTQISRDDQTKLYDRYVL

N/A = experiment: Trypanosoma cruzi proteasome luciferase counter-screen; assay type: functional; details: 9.37 µM
Homo sapiens = organism: Homo sapiens; experiment: To identify inhibition of the IFN signalling (Jak-Stat) pathway via expression of an eGFP reporter gene under the control of an IFN-stimulated response element (ISRE) containing MxA promoter.; assay type: functional; details: 30 µM
[6] = biological target: T4, Tyrosyl-tRNA synthetase, putative (Trypanosoma cruzi (strain CL Brener)) (UniProt Q4DSP6); experiment: Trypanosoma cruzi tyrosyl tRNA synthetase (TcYRS) _High Tyrosine SOP; assay type: functional; details: 30 µM; also: in the data most compounds retested in dose-response had high values
T4 sequence (whole entry): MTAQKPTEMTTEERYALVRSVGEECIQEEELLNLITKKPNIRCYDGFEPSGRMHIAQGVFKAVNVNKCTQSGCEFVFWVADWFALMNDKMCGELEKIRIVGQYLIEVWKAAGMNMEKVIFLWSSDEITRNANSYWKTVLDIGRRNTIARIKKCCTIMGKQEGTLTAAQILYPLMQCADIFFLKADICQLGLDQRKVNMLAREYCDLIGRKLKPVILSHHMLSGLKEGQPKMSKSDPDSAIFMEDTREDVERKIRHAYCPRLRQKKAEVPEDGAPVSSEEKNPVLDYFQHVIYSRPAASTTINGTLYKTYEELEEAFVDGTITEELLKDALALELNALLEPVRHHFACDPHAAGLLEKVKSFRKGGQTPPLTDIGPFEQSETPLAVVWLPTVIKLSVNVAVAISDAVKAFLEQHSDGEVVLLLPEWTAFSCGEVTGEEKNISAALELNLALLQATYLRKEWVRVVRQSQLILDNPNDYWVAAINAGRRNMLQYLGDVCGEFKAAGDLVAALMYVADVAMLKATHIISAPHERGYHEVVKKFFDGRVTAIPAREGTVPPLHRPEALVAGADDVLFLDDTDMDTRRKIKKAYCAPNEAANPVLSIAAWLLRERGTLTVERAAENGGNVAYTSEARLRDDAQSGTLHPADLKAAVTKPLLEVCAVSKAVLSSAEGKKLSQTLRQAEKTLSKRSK

[7] = biological target: T4, Tyrosyl-tRNA synthetase, putative (Trypanosoma cruzi (strain CL Brener)); experiment: Trypanosoma cruzi tyrosyl tRNA synthetase (TcYRS) SOP; assay type: functional; details: 30 µM
[8] = biological target: Chromo domain-containing protein 1 (Saccharomyces cerevisiae (strain ATCC 204508 / S288c) (Baker's yeast)) (UniProt P32657); experiment: ScCHD-1 Enzyme Inhibition Assay; assay type: functional; details: 30 µM; also: in the data most compounds retested in dose-response had high values
[9] = biological target: AMP-activated protein kinase, AMPK (Homo sapiens) (UniProt P54646+O43741+P54619+Q9UGJ0+Q9Y478+Q13131+Q9UGI9); experiment: AMP-dependent Kinase enzyme assay. An in vitro enzyme assay that detects ADP turnover that is directly proportional to AMPK activity. This uses naive AMPK that is activated during the assay with MK-8722; assay type: functional; details: 30 µM

Sequence of Chromo domain-containing protein 1 (Saccharomyces cerevisiae (strain ATCC 204508 / S288c) (Baker's yeast)) (P32657 whole entry, the tested form may be a part): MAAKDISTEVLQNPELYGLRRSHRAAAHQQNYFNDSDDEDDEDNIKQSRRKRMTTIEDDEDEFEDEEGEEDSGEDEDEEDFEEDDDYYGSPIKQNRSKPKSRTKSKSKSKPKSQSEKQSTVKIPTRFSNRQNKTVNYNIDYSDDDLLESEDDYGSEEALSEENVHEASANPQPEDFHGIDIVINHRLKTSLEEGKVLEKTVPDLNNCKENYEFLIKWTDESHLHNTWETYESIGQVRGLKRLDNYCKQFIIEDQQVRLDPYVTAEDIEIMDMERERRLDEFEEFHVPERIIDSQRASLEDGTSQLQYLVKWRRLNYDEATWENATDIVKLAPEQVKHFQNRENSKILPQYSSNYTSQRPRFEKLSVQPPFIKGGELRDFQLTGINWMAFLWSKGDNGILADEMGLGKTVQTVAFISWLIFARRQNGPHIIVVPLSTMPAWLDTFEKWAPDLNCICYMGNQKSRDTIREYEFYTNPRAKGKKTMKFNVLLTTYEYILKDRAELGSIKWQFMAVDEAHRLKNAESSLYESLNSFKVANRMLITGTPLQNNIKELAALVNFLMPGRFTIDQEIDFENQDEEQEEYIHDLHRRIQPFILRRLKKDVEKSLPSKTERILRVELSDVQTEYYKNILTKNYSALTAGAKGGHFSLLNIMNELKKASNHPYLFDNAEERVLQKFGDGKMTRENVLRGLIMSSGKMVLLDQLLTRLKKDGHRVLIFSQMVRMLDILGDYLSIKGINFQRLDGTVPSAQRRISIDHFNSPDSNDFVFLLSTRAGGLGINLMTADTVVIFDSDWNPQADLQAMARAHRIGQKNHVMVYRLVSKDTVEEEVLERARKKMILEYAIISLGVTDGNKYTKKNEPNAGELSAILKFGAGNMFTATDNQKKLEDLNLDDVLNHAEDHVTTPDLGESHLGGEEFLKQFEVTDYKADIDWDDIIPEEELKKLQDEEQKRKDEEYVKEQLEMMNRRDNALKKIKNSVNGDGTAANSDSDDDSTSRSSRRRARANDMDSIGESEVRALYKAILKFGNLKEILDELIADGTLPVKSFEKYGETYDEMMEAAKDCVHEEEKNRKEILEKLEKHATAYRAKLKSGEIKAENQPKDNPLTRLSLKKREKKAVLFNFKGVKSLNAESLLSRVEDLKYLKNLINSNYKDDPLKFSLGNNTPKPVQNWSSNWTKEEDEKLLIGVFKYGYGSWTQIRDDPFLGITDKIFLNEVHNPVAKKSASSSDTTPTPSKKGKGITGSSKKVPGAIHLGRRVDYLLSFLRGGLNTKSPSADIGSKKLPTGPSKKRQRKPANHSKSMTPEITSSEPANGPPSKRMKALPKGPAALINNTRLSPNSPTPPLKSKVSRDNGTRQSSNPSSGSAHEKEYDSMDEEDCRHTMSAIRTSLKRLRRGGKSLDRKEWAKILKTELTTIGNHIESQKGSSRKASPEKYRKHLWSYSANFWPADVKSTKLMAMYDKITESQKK
Sequence of Protein translocase subunit SecA (Escherichia coli (strain K12)) (P10408 whole entry): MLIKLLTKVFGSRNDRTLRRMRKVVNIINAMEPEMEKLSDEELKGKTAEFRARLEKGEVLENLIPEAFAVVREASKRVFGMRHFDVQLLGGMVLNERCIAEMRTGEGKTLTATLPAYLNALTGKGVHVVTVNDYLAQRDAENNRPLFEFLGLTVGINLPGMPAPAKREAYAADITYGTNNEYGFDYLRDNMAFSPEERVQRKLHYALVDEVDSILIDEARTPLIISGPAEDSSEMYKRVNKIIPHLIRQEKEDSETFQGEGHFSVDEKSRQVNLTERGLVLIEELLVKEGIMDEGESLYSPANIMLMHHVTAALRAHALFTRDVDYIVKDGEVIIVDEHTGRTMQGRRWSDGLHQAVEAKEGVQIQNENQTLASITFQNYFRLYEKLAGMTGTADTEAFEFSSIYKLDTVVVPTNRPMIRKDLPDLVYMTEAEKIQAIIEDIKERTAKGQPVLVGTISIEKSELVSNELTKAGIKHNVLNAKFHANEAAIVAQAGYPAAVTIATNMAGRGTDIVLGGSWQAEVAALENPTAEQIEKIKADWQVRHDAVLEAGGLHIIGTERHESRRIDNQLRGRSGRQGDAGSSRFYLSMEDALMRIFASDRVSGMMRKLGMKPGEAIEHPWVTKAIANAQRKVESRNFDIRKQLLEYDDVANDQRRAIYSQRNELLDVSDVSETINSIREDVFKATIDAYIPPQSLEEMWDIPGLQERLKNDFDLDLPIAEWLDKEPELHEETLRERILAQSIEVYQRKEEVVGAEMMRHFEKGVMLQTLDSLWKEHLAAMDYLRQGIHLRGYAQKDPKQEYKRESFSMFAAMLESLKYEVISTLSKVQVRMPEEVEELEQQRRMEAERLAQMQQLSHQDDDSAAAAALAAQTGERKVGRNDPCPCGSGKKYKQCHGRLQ
Sequence of Sialic acid-binding Ig-like lectin 9 (Homo sapiens) (Q9Y336 whole entry): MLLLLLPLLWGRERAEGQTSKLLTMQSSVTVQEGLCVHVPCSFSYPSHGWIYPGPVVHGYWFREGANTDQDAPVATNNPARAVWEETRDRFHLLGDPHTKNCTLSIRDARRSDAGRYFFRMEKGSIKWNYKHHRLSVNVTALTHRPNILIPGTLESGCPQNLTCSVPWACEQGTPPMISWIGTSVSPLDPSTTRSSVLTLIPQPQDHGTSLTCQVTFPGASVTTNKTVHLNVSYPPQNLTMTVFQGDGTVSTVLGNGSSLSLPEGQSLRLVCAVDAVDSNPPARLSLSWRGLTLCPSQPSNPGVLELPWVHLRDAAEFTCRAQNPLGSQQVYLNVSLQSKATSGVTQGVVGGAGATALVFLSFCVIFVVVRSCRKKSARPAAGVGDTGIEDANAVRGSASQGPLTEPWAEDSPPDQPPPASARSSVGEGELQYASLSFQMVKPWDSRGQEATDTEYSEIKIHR

SMILES	Percent Effect [1]	Percent Effect [2]	Percent Effect [3]	Percent Effect (Trypanosoma cruzi)	Percent Effect ([4]; 33.3 µM)	Percent Effect [5]	Percent Effect (N/A)	Percent Effect (Homo sapiens)	Percent Effect [6]	Percent Effect [7]	Percent Effect [8]	Percent Effect [9]	Percent Effect ([4]; 30 µM)
Cc1nc(C)c(C(=O)OCCNc2ncccc2C#N)s1	-3.81%	10.4%	12.8%	-7.09%	1.02%	71.6% and 65.6% and 62.3%	28.5% and 30.6%	32.9%	2.94%	9.41%	0.0387%		
O=S(=O)(NCC1(O)CCOc2ccccc21)c1ccc(Br)s1 (stereo not drawn)	-7.03%	2.74%	-1.37%	-3.72%	-1.82%	4.97%		21.1%			-2.54%	6.4%	
COc1ccc(-c2ccnc3c2C(=O)CCC3)cc1	0.627%	22.7%	-8.36%	0.789%	0.885%	78.1% and 77.9% and 84.4%	54.8% and 45.5%	22.2%	2.12%	7.5%	-22.2%		
CN(C)c1cc(CNC(=O)Nc2ccc(F)cc2)ccn1	2.4%	17.9%	-9.83%	3.29%	0.41%	47.8% and 47.4% and 50.2%	25.9% and 25.6%	6.94%	7.18%	25.3%	-3.18%		
O=C(NCCCN1CCOCC1)c1ccn(-c2ccc3ccccn23)n1	-0.779%	6.49%	1.13%	-2.43%	-4.05%	30.3% and 30.6% and 42.5%	15% and 12%	5.6%	8.95%	7.69%	1.74%		
CCn1cc(NC(=O)CCc2ccc3c(c2)OCCCO3)cn1	-5.48%	15.6%	6.08%	4.85%	-6.35%	2.28%		0.692%	6.86%	23.5%	-12.8%		
Cc1nc(N)sc1C(=O)N1CCCC(c2nccn2CCCN(C)C)C1 (stereo not drawn)	-5.86%	10.8%	10.2%	7.47%	-3.15%	13.2%		7.55%	11.2%	9.76%	95.1%		9.19%
CCNC(=O)c1ccnc(NCC2COc3cc(OC)ccc3C2)c1 (stereo not drawn)	-6.93%	5.41%	2.93%	-3.78%	-1.05%	23.6%		24.8%	2.66%	7.32%	-4.55%		0.54%
Cc1ccc(C)c(C(C(=O)O)N2CCCN(Cc3ccccn3)CC2)c1 (stereo not drawn)	-6.39%	5.41%	1.19%	-2.23%	4.54%	16.3%		23.2%	6.92%	14.6%	-4.84%		0.54%
Cc1ccc(NC(=O)C2=CN=S=N2)cc1	1.26%	17.3%	-13.9%	3.94%	0%	84.2% and 80.5% and 69%	45.6% and 45.1%	21.4%	4.23%	10%	-20.4%		
Cc1nc(C)n(CC2CCCN2Cc2nc(N)c3ccccc3n2)n1 (stereo not drawn)	-1.49%	21.3%	-3.38%	3.81%	-3.1%	16.4% and 18.4% and 30.6%	8.36% and 7.38%	8.71%	6.84%	15.4%	-17.8%		
